Measured values from PubChem BioAssay (NCI).
Several values for one entry are separate records, joined by “and”; a condition that tells them apart may be missing. Equal values may be shown once. This is part of a sample that, as a whole, favours compounds with a hit. Of some 83,000 tested, about 20% had one in any assay.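 Cells were grown in 96-well plates and exposed to the test compound at a single concentration for 48 hours; results are reported as percent growth, with values below 10 considered active.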 Activity calls are given as the source filed them.

Experiments:
Experiment in all cases: NCI-60 one-dose screen, 48 h (100 = growth as untreated, 0 = no growth, -100 = all killed)
[1] = test system: BT-549 breast; details: 10 µM unless noted
[2] = test system: MDA-MB-435 melanoma; details: 10 µM unless noted
[3] = test system: SW-620 colon; details: 10 µM unless noted
[4] = test system: MCF7 breast
[5] = test system: HCT-116 colon; details: 10 µM unless noted
[6] = test system: HCC-2998 colon; details: 10 µM unless noted
[7] = test system: KM12 colon; details: 10 µM unless noted

Measured: growth

O=C(Cc1ccccn1)C(F)(F)C(F)(F)C(F)(F)F
inactive: [1] 127% | [2] 113% | [3] 109% | [4]; 10 µM unless noted 97.3% | [5] 104% | [6] 100%

CCOC(=O)c1c2c(c(C)n1Cc1ccccc1)-c1nc(N)ncc1CC2
inactive: [1] 162% | [2] 136% | [3] 104% | [4]; 10 µM unless noted 106% | [5] 90.7% | [6] 97.4%

COc1ccc(-c2csc(NC(=O)c3cc(O)c(O)c(O)c3)n2)cc1
inactive: [1] 66.9% | [2] 64.4% | [3] 56.8% | [4]; 10 µM unless noted 60.6% | [5] 49.5%

CCOC(=O)c1cc(-c2cccnc2)nc2c(Cl)cc(Cl)cc12
inactive: [1] 109% | [2] 95% | [3] 103% | [4]; 10 µM unless noted 90.5% | [5] 56.4% | [6] 98.1%

c1cnc2n[nH]c(Nc3ncnc4c3sc3ncccc34)c2c1
inactive: [1] 106% | [2] 101% | [3] 101% | [4]; 10 µM unless noted 91.3% | [5] 96.2% | [6] 108%

CCOC(=O)c1c(C)nc(C)c(C(=O)OCC)c1-c1cccnc1
inactive: [1] 106% | [2] 111% | [3] 112% | [4]; 10 µM unless noted 109% | [5] 90% | [6] 104%

Cc1nn(-c2ccccc2)c2ncc3c(c12)C(=O)N(Cc1ccccc1)C3=O
inactive: [1] 76.4% | [2] 90.7% | [3] 61% | [4]; 10 µM unless noted 58.8% | [5] 10.5% | [6] 63%

O=C1/C(=C/c2ccc([N+](=O)[O-])o2)Oc2ccc(Cl)cc21
active: [1] -53.4% | [2] -72.8% | [3] -78.7% | [4]; 10 µM unless noted -24.6% | [5] -26.6%

N#CCCCCCn1c2ccccc2c2c3c(c4c5ccccc5[nH]c4c21)C(=O)N(O)C3=O
active: [4]; 10 µM unless noted 6.24% | [5] -33.3% | [6] 1.36%
inactive: [1] 16.1% | [2] 14.3% | [3] 12.5%

CCCn1cnc2c1c(=O)n(CCCCC(C)=O)c(=O)n2C
inactive: [1] 103% | [2] 117% | [3] 97.7% | [4]; 10 µM unless noted 92.6% | [5] 96.8% | [6] 100%

O=C(Nc1nc2ccccc2s1)c1cc(-c2ccc(F)cc2)n2nc(-c3ccccc3)cc2n1
inactive: [1] 79% | [2] 86.5% | [3] 67.8% | [4]; 10 µM unless noted 69.3% | [5] 45.8% | [6] 97.5%

c1ccc(Nc2nnc(-c3cc(-c4cccnc4)n(-c4ccccc4)n3)s2)cc1
inactive: [1] 85.8% | [2] 80.7% | [3] 97.1% | [4]; 10 µM unless noted 95.7% | [5] 76.8% | [6] 72.5%

NC(=O)SCC(=O)Nc1ccccc1-c1ccccc1
inactive: [1] 89.4% | [2] 109% | [3] 115% | [4]; 10 µM unless noted 94.8% | [5] 87.4% | [6] 95.5%

Clc1cc(Cl)c(OCC#CI)cc1Cl
active: [3] -65.9% | [4]; 10 µM unless noted 9.27% | [5] -71.6%
inactive: [1] 135% | [2] 55.5% | [6] 109%

O=C1Nc2ccc(F)cc2/C1=C/c1nc(-c2ccc(F)cc2)n2ccccc12
inactive: [1] 96.8% | [2] 85% | [3] 80.1% | [4]; 10 µM unless noted 85.6% | [5] 91.1% | [6] 108%

Cc1cc(Cl)ccc1Nc1nc(C(F)(F)F)ccc1C(=O)NCC(=O)N/N=C/c1c(Cl)cccc1Cl
inactive: [1] 85.5% | [2] 79.6% | [3] 80.3% | [4]; 10 µM unless noted 56.2% | [5] 57.7% | [6] 92.9%

O=C(CSc1nnc(Nc2ccccc2)s1)NCCc1ccc(F)cc1
inactive: [1] 109% | [2] 101% | [3] 103% | [4]; 10 µM unless noted 109% | [5] 99.8% | [6] 99.3%

O=C1CCCN1C1CCN(Cc2cc3ccccc3[nH]c2=O)c2ccccc21 (configuration not stated)
inactive: [1] 98.2% | [2] 93.5% | [3] 96.3% | [4]; 10 µM unless noted 92.8% | [5] 82.6% | [6] 96.4%

NNC(=O)NO
inactive: [1] 99% | [2] 108% | [3] 103% | [4]; 10 µM unless noted 94% | [5] 101% | [6] 99.9%

OC(Cc1cccnc1)c1ccccc1 (configuration not stated)
inactive: [1] 107% | [2] 110% | [3] 100% | [4]; 10 µM unless noted 104% | [5] 107% | [6] 107%

O=C1OCCCCCCCCCC#Cc2ccccc21
inactive: [1] 124% | [2] 104% | [3] 93.9% | [4]; 10 µM unless noted 164% | [5] 70.4%

Cc1nc(N)[nH]c(=O)c1C
inactive: [1] 45.1% | [2] 106% | [3] 125% | [4]; 10 µM unless noted 95% | [5] 101% | [6] 81.1%

O=C1C(Cl)=C(N=Nc2c(Cl)c(O)c3ccccc3c2O)C(=O)c2ccccc21
inactive: [1] 62% | [3] 90% | [4]; 10 µM unless noted 62.6% | [5] 70.4% | [6] 74.4%
active: [2] -31.7%

COc1cc2c(cc1OCCCCCn1c(-c3ccc(OCc4ccccc4)cc3)nc3cc(N4CCOCC4)ccc31)N=C[C@@H]1CCCN1C2=O
active: [1] 1.75% | [2] -9.74% | [3] 0% | [4]; 10 µM unless noted -3.99% | [5] 2.97% | [6] 4.97%

Cc1nn(-c2ccc(Cl)cc2)c2nc3c(nc12)C(=O)C(=O)c1ccccc1-3
inactive: [1] 92.1% | [2] 97.7% | [3] 67.2% | [4]; 10 µM unless noted 49.7% | [5] 80.2% | [6] 66.6%

CCC(CC)NCCCCCNc1cc(OC)cc2cccnc12
inactive: [1] 88% | [2] 107% | [3] 95.4% | [4]; 10 µM unless noted 58.4% | [5] 90.5% | [6] 117%

c1csc([C@@H]2C[C@@H]3Cc4ccc5ccccc5c4N2O3)c1
inactive: [1] 112% | [2] 87.1% | [3] 98.5% | [4]; 10 µM unless noted 99.8% | [5] 101% | [6] 105%

c1ccc2c(c1)[nH]c1c2cc[n+]2cc3c(cc12)CCCC3
inactive: [1] 72.7% | [2] 11.5% | [3] 20.7% | [5] 14.7% | [6] 24.6% | [7] 26.4%
active: [4]; 10 µM -13.9% | [4]; 100 µM -78.5% and -87.5%

Cn1[nH]cc(/C=N/C(N)=O)c1=O
inactive: [1] 113% | [2] 119% | [3] 102% | [4]; 10 µM unless noted 99.6% | [5] 109% | [6] 103%

Oc1[nH]c2ccccc2c1/C=c1/ccc2c(c1)N=C(c1cc(F)cc(F)c1)N=2
inactive: [1] 40.4% | [2] 25.2% | [3] 36.4% | [4]; 10 µM unless noted 25.1% | [5] 28.7% | [6] 81.1%

CCCCCCCCCCSc1ncnc2nc[nH]c12
inactive: [1] 75.8% | [2] 76.6% | [3] 86.5% | [4]; 10 µM unless noted 75.9% | [5] 48.8% | [6] 78.1%

Nc1nc2ncc(CCNc3ccc(C(=O)NC(CCC(=O)O)C(=O)O)cc3)nc2c(=O)[nH]1 (configuration not stated)
inactive: [1] 114% | [2] 112% | [3] 103% | [4]; 10 µM unless noted 112% | [5] 107%

O=Nc1ccc(O)c(=O)cc1
active: [3] -43% | [5] 2.12%
inactive: [1] 32.5% | [2] 32% | [4]; 10 µM unless noted 20.9% | [6] 97.8%

COc1ccc(Nc2ccnc(NCCCNc3ccnc4cc(Cl)ccc34)n2)cc1
active: [1] -16.8% | [2] -94.7% | [3] -48.7% | [4]; 10 µM unless noted -2.74% | [5] -100% | [6] -74.9%

CCN(CC)c1ccc(CN(CC(=O)c2ccc(Cl)c(Cl)c2)Cc2ccccc2)cc1
inactive: [1] 109% | [2] 106% | [3] 96% | [4]; 10 µM unless noted 95.5% | [5] 104% | [6] 107%

N#Cc1ccc(NC(=O)Nc2ccc(Oc3ccc(NC(=O)Nc4ccc(C#N)cc4)cc3)cc2)cc1
inactive: [2] 35.6% | [3] 15.8% | [4]; 10 µM unless noted 20.5%
active: [1] -15.5% | [5] 5.73%

COc1ccc2c(c1)C(=O)c1c-2c(=O)n(CCCCCCC(=O)NO)c2ccccc12
inactive: [1] 23.4%
active: [2] -14.1% | [3] -27.4% | [4]; 10 µM unless noted 5.92% | [5] -55.8% | [6] -39.6%

C[C@]12CC[C@@H]3c4ccc(O)c([N+](=O)[O-])c4CC[C@H]3[C@@H]1CC[C@@H]2NS(=O)(=O)c1cccc(Br)c1
inactive: [1] 29.3% | [2] 10.7% | [3] 44.5% | [4]; 10 µM unless noted 14.6% | [5] 21.8% | [6] 51.2% | [7] 17.4%

O=c1cc(-c2cccnc2)oc2c1ccc1ccccc12
inactive: [1] 81.1% | [2] 67% | [3] 81.5% | [4]; 10 µM unless noted 73.6% | [5] 55.7% | [6] 89.2% | [7] 95.8%

CN(CC(=O)Nc1nc2ccccc2[nH]1)S(=O)(=O)c1ccc(Cl)cc1
inactive: [1] 99.2% | [2] 91.2% | [3] 67.5% | [4]; 10 µM unless noted 40.9% | [5] 72.8% | [6] 91.3% | [7] 105%

CC(=O)c1nc2ccccc2n1CCn1cc(CC(N)C(=O)O)c2ccccc21 (configuration not stated)
inactive: [1] 105% | [2] 101% | [3] 114% | [4]; 10 µM unless noted 75.3% | [5] 106% | [6] 102% | [7] 104%
